# According to PubChem BioAssay (Tox21):
# Results filed as inconclusive are left out. A call without a number means that no potency is given here. Activity calls are given as the source filed them. Unless noted, the call rests on the fitted dose curve; in most records, active means well fitted curve in the direction sought with a large enough effect in the repeat runs; inconclusive means weak or mixed curves; inactive means no such curve, though single readings can be large; an effect the other way counts as inactive or inconclusive.
# How the values were obtained:
# [1] = A CellTox Green Cytotoxicity Assay to monitor cytotoxicity in HepG2 cells - 0 hour (AID 1224882); further: nearly all actives have a fitted effect of over 35% in size
# Method in brief: (§1)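 Read-out is fluorescence of a cyanine dye excluded from live cells that stains DNA of dead HepG2 cells, with signal proportional to cytotoxicity. Plates were read at 0, 8, 16, 24, 32 and 40 h after compound addition.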
# [2] = A CellTox Green Cytotoxicity Assay to monitor cytotoxicity in HepG2 cells - 32 hour (AID 1224883); further: nearly all actives have a fitted effect of over 50% in size
# Method in brief: as §1
# [3] = A CellTox Green Cytotoxicity Assay to monitor cytotoxicity in HEK293 cells - 8 hour (AID 1224884); further: nearly all actives have a fitted effect of over 35% in size
# Method in brief: (§2)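 Nonlytic real-time cytotoxicity: HEK293 + CellTox Green reagent plated, 5 h preincubation, pintool compound addition (23 nL in DMSO), 37 C for 40 h, fluorescence measured at successive time points.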
# [4] = qHTS RealTime-Glo MT Cell Viability Assay in HEK293 cells - 24 hour (AID 1224886); further: top concentration of the series differs between compounds; nearly all actives have a fitted effect of over 50% in size
# Method in brief: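 Luminescence generated by NanoLuc from substrate produced by living HEK293 cells served as the viability signal. Each value reflects the reading at its stated time point during continuous 40 h compound exposure at 37 C.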
# [5] = qHTS RealTime-Glo MT Cell Viability Assay in HEK293 cells - 8 hour (AID 1224887); further: top concentration of the series differs between compounds; nearly all actives have a fitted effect of over 50% in size
# Method in brief: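 Cells were seeded together with NanoLuc luciferase and a prosubstrate that viable cells reduce to a luciferase substrate. After a 5 h incubation at 37 C/5% CO2, compounds were added and luminescence was measured repeatedly during 40 h of treatment.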
# [6] = qHTS RealTime-Glo MT Cell Viability Assay in HepG2 cells - 0 hour (AID 1224889); further: nearly all actives have a fitted effect of over 50% in size
# Method in brief: (§3)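 Tox21 10K library screened in qHTS format on HepG2 cells carrying RealTime-Glo reagents. Compounds were added after a 5 h preincubation, and the luminescent signal from continuous culture was measured repeatedly during 40 h treatment.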
# [7] = A CellTox Green Cytotoxicity Assay to monitor cytotoxicity in HepG2 cells - 8 hour (AID 1224890); further: nearly all actives have a fitted effect of over 45% in size
# Method in brief: as §1
# [8] = qHTS assay to identify small molecule antagonists of the estrogen receptor alpha (ER-alpha) signaling pathway using the BG1 cell line in the presence of 0.1 nM 17-beta-estradiol - cell viability counter screen (AID 1259241); further: nearly all actives have a fitted effect of over 40% in size; further: potency means the concentration at half of the fitted maximal effect
# Method in brief: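 Cells were plated and left 24 hr, compounds in DMSO were pinned in, 17beta-estradiol was added to 0.1 nM final, and after 22 hr CellTiter-Fluor reagent was added for 30 min before fluorescence was read.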
# [9] = qHTS assay to identify small molecule antagonists of the androgen receptor (AR) signaling pathway using the MDA cell line in the presence of 0.5 nM R1881 - cell viability counter screen (AID 1259242); further: nearly all actives have a fitted effect of over 45% in size
# Method in brief: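 Counter screen for cytotoxicity run in the same wells as the AR antagonist reporter screen: MDA-kb2 cells were treated 16 hr with test compounds and 0.5 nM R1881, then live-cell protease activity was measured by fluorescence.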
# [10] = qHTS assay to identify small molecule phospholipidosis (PLD) inducers (AID 1259344; active means well fitted curve in the direction sought with a large enough effect; an effect the other way counts as inactive or inconclusive)
# Method in brief: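 Fluorescent phospholipid staining (LipidTOX Red) measured by automated microscopy in fixed HepG2 cells after 24 h treatment; nuclei counterstained with Hoechst 33342; amiodarone as reference inducer.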
# [11] = qHTS assay to identify small molecule HDAC inhibitors (AID 1259364); further: top concentration of the series differs between compounds; nearly all actives have a fitted effect of over 45% in size
# Method in brief: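 Luminescence from a cell-permeant luminogenic class I/II HDAC substrate reports endogenous deacetylase activity in intact HCT-116 cells treated with compounds for 2 h.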
# [12] = qHTS assay to identify small molecule agonists of the sonic hedgehog signaling (Shh) pathway - cell viability counter screen (AID 1259366); further: nearly all actives have a fitted effect of over 50% in size
# Method in brief: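 Cells are plated at 2,000 per well and left 4hr at 37C, 5% CO2 before compound addition. After 23hr of treatment, CellTiter-Fluor reagent is added for 1hr at 37C and fluorescence is measured.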
# [13] = qHTS assay to identify small molecule antagonists of the sonic hedgehog signaling (Shh) pathway - cell viability counter screen (AID 1259367); further: nearly all actives have a fitted effect of over 55% in size; further: potency means the concentration at half of the fitted maximal effect
# Method in brief: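 Using CellTiter-Fluor, viability of Gli1-Luc reporter 3T3 cells is read by fluorescence in the wells used for the Shh luciferase assay. Treatment lasts 23 hr with conditioned medium, then reagent 1 hr at 37C.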
# [14] = qHTS assay to identify small molecule agonists of the sonic hedgehog signaling (Shh) pathway (AID 1259368; calls by dose curve;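 further: NIH/3T3-derived 3T3Gli1-Luc cells carrying a stable Gli1-driven firefly luciferase reporter; series mostly up to about 92 µM; nearly all actives have a fitted effect of over 15% in size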)
# Method in brief: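 3T3Gli1-Luc (NIH/3T3 clone, stable Gli1-Luc); 4 hr pre-incubation, then cpd in DMSO 24 hr, 37 C/5% CO2; luciferase reagent 30 min RT; luminescence.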
# [15] = A CellTox Green Cytotoxicity Assay to monitor cytotoxicity in HEK293 cells - 16 hour (AID 1224888); further: nearly all actives have a fitted effect of over 35% in size
# Method in brief: as §2
# [16] = target: Estrogen receptor (Homo sapiens) (UniProt P03372); test: qHTS assay to identify small molecule antagonists of the estrogen receptor alpha (ER-alpha) signaling pathway using the BG1 cell line in the presence of 0.1 nM 17-beta-estradiol (AID 1259244); further: nearly all actives have a fitted effect of over 50% in size
# Estrogen receptor (Homo sapiens), sequence (P03372 whole entry, looked up): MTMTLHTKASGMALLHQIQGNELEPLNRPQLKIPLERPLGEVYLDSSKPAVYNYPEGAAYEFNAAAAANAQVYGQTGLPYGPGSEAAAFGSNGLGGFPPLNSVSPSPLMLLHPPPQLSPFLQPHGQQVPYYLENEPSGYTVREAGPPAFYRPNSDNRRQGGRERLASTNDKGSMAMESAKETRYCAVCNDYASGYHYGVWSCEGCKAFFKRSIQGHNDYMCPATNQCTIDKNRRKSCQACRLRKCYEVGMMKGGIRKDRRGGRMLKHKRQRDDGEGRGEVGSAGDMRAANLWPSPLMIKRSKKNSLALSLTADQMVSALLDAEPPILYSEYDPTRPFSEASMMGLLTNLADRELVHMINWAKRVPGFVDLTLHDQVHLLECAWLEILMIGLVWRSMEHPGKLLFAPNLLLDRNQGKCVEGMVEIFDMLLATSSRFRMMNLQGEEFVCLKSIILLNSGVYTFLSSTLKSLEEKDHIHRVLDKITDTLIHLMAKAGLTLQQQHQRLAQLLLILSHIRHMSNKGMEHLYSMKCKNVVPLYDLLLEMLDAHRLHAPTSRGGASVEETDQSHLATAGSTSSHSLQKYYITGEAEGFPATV
# Method in brief: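 Cells: VM7Luc4E2, endogenous ER-alpha, 4x ERE-luc stable. Pre-culture 5 d, phenol red-free, charcoal-stripped FBS. Plated 24 h, compound + E2 0.1 nM final, 22 h 37C/5% CO2. Readout ONE-Glo luminescence.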
# [17] = qHTS assay to identify small molecule HDAC inhibitors - cell viability counter screen (AID 1259365)
# Method in brief: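 Counter screen in wild-type HCT-116 cells: compounds dissolved in DMSO are pin-transferred onto overnight-plated cells and left 2hr at 37C. ATP-based CellTiter-Glo luminescence then measures viable cells.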
# [18] = qHTS assay to identify small molecule antagonists of the sonic hedgehog signaling (Shh) pathway (AID 1259369; calls by dose curve; further: nearly all actives have a fitted effect of over 45% in size; further: potency means the concentration at half of the fitted maximal effect)
# Method in brief: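 3T3Gli1-Luc, conditioned-medium-stimulated, 24hr cpd, 37C/5% CO2; Gli1-driven firefly Luc luminescence after 30min RT with luciferase reagent. Cells plated 4hr before cpd.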
# [19] = qHTS RealTime-Glo MT Cell Viability Assay in HepG2 cells - 16 hour (AID 1224885); further: nearly all actives have a fitted effect of over 50% in size
# Method in brief: as §3
# [20] = target: Androgen receptor (Homo sapiens) (UniProt P10275); test: qHTS assay to identify small molecule antagonists of the androgen receptor (AR) signaling pathway using the MDA cell line in the presence of 0.5 nM R1881 (AID 1259243); further: nearly all actives have a fitted effect of over 50% in size
# Androgen receptor (Homo sapiens), sequence (P10275 whole entry, looked up): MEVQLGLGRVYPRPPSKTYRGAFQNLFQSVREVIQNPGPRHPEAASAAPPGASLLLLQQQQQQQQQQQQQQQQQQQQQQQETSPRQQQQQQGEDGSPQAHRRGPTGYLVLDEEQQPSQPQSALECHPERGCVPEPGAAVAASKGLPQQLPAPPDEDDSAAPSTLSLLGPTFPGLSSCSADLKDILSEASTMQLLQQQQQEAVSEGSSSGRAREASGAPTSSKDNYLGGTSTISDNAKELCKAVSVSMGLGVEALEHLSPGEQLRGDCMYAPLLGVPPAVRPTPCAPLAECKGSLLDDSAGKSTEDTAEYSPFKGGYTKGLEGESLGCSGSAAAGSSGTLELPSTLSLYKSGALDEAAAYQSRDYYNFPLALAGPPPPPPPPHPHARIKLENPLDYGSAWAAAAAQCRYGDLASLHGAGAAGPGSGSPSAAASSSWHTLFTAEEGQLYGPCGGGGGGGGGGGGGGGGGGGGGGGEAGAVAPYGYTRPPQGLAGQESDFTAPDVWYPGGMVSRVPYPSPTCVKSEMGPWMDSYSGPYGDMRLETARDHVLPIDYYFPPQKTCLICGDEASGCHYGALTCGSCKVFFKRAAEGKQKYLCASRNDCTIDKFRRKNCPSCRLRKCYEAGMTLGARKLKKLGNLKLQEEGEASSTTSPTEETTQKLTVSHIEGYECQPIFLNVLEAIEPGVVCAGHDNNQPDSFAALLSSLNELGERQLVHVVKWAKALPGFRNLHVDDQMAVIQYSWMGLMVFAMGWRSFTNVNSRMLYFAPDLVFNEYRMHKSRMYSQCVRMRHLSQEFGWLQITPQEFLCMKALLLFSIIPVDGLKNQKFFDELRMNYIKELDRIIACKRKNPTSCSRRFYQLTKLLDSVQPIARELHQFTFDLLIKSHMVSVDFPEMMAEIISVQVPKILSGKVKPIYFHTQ
# Method in brief: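 Luciferase luminescence is the read-out: compounds are tested for suppressing 0.5 nM R1881-driven MMTV reporter activity in MDA-kb2 cells after 16 hr at 37C.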
SMILES,Potency [1],Potency [2],Potency [3],Potency [4],Potency [5],Potency [6],Potency [7],Potency [8],Potency [9],Potency [10],Potency [11],Potency [12],Potency [13],Potency [14],Potency [15],Potency [16],Potency [17],Potency [18],Potency [19],Potency [20]
NC12CC3CC(CC(C3)C1)C2,inactive,inactive,inactive,inactive,inactive,inactive,inactive,inactive,inactive,inactive,inactive,inactive,inactive,inactive,–,–,–,–,–,–
CCOc1ccc2c(c1)C(C)=CC(C)(C)N2,inactive,inactive,inactive,inactive,inactive,–,–,inactive,inactive,inactive,–,inactive,inactive,inactive,inactive,inactive,inactive,–,–,–
O=C(O)c1cc(Cl)cc(Cl)c1,inactive,inactive,inactive,inactive,inactive,–,inactive,inactive,inactive,–,inactive,–,inactive,inactive,–,inactive,–,inactive,–,–
CC[C@]1(O)C[C@@H]2CN(CCc3c([nH]c4ccccc34)[C@@](C(=O)OC)(c3cc4c(cc3OC)N(C)[C@H]3[C@@](O)(C(=O)OC)[C@H](OC(C)=O)[C@]5(CC)C=CCN6CC[C@]43[C@@H]65)C2)C1,inactive,inactive,inactive,–,inactive,inactive,inactive,1880 nM (active),inactive,inactive,–,–,29.8 nM (active),inactive,–,–,–,37.6 nM (active),–,–
CCCC(=O)c1ccccc1,inactive,inactive,–,inactive,inactive,inactive,–,inactive,inactive,–,inactive,inactive,inactive,inactive,inactive,–,inactive,inactive,inactive,inactive
C=CC(=O)OCCCCCCCC,inactive,inactive,–,–,inactive,–,inactive,inactive,inactive,–,inactive,inactive,inactive,inactive,inactive,inactive,–,–,–,–
